Measured values from article PMC4336329 (PLoS ONE, 2015).
Out of some 310,000 compounds screened, about 14,000 (4.5%) showed an effect of 50% or more. Effects have a minus sign here. The full list was thinned out, with strong results kept by preference.

Molecular target: human ether-à-go-go-related gene (hERG) potassium channel (human, UniProt Q12809)
Test: primary screen, population patch clamp on CHO cells stably expressing hERG; higher = less effect of the substance
Procedure: Briefly, Chinese hamster ovary (CHO) cells stably expressing the hERG channel were dislodged from tissue culture flasks and dispensed into PPC plates. […] During the recording, background leak currents were estimated by a 100 ms step to -80 mV from an initial holding potential of -70 mV and subtracted from the subsequent current measurement. The campaign was conducted in two phases using slight differences in recording protocol. In the first phase, the initial voltage pulse used a 100 ms step to -30 mV from a holding potential of -70 mV, a 2 s conditioning step to +25 mV, and a 2 s test step to -30 mV. During the second phase of the screen, the potential during the conditioning step was raised to +45 mV. In both phases of the campaign, a secondary voltage pulse was applied using the same parameters as the second phase initial pulse. The initial and secondary pulses were applied in the absence of compound, and upon application of 1 μM and 10 μM test concentrations. […]
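Further: peak tail current of the secondary pulse compared with the same well before compound.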

Chain of human ether-à-go-go-related gene (hERG) potassium channel (Q12809 whole entry, looked up): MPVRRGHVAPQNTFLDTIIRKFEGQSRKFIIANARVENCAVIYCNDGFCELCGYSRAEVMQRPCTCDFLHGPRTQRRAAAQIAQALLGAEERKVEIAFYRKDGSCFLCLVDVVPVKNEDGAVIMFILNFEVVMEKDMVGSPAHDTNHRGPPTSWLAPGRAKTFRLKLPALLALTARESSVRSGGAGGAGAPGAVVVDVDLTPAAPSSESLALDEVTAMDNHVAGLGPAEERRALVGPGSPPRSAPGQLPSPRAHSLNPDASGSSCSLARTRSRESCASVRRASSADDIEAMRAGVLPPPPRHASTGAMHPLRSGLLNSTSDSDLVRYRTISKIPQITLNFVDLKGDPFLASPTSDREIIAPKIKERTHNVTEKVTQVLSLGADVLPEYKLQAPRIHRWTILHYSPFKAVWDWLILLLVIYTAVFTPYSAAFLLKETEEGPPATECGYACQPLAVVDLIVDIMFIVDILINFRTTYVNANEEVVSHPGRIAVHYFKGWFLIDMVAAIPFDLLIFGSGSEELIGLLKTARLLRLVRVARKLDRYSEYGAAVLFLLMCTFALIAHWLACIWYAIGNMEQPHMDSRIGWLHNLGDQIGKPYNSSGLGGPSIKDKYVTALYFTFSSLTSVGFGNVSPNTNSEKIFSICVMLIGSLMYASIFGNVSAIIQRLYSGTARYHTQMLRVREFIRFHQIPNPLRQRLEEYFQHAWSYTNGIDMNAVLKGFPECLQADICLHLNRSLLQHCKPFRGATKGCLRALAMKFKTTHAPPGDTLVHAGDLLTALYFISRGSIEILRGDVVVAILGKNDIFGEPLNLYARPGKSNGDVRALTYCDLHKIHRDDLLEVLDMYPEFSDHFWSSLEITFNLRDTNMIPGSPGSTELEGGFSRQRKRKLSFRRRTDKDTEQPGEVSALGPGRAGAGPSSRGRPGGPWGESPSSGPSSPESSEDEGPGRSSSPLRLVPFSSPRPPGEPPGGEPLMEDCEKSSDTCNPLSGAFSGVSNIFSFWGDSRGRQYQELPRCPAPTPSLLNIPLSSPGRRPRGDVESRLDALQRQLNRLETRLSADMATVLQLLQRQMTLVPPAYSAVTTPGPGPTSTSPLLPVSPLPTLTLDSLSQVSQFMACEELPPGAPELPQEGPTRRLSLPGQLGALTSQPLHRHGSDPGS

**Q.** With `CCOC(=O)c1ccc(NC(=O)CCCN2C(=O)NC3(CCCC3)C2=O)cc1` as the compound, how does the “hERG current change (%, negative = inhibition) at 10uM” value read?
**A.** -3.62%

**Q.** How did the “hERG current change (%, negative = inhibition) at 10uM” value turn out when `CCCOC(=O)c1ccc(O)cc1` was run?
**A.** 16.5%

**Q.** How did the “hERG current change (%, negative = inhibition) at 10uM” value turn out when `CSc1nnc(C)c(/C=C/NOCc2cccc(F)c2)n1` was run?
**A.** 4.03%

**Q.** `Clc1ccc(-c2nnc(NCCN3CCCC3)c3ccccc23)cc1` was tested. Which “hERG current change (%, negative = inhibition) at 10uM” value did it give?
**A.** -71.3%

**Q.** `Cn1c(=O)c(=O)n(C)c2cc(N3CCCCC3)c(NS(=O)(=O)c3ccc([N+](=O)[O-])cc3)cc21` was tested. Which “hERG current change (%, negative = inhibition) at 10uM” value did it give?
**A.** -50.6%

**Q.** How did the “hERG current change (%, negative = inhibition) at 10uM” value turn out when `COc1ccc(C)cc1Nc1n[n+](-c2ccccc2)c(-c2cc([N+](=O)[O-])cc(OC)c2O)s1.[Cl-]` was run?
**A.** 6.15%

**Q.** With `COc1ccc(N2CCN(S(=O)(=O)CCNC(=O)COc3ccccc3C)CC2)cc1` as the compound, how does the “hERG current change (%, negative = inhibition) at 10uM” value read?
**A.** 1.17%

**Q.** With `COc1ccc(OC)c(S(=O)(=O)N/N=C(/C)c2c[nH]c3ccccc23)c1` as the compound, how does the “hERG current change (%, negative = inhibition) at 10uM” value read?
**A.** 14.1%

**Q.** Which “hERG current change (%, negative = inhibition) at 10uM” value does the source give for `CCOc1ccc(C(=O)COC(=O)CNC(=O)C2CCCCC2)cc1` here?
**A.** -0.0501%

**Q.** How did the “hERG current change (%, negative = inhibition) at 10uM” value turn out when `Cc1cc(C)c(C#N)c(SCc2nnc(-c3ccccc3)o2)n1` was run?
**A.** -0.532%

**Q.** Which “hERG current change (%, negative = inhibition) at 10uM” value does the source give for `N#Cc1ccc(OCC(=O)OCC(=O)Nc2cc(C(F)(F)F)ccc2N2CCOCC2)cc1` here?
**A.** -57.7%

**Q.** Which “hERG current change (%, negative = inhibition) at 10uM” value does the source give for `CCCCNC(=O)c1ccc(CNS(=O)(=O)c2ccc(Br)cc2)cc1` here?
**A.** 2%

**Q.** For `O=C(Cc1ccccc1)N1CCN(C2CCCC2)CC1`, which “hERG current change (%, negative = inhibition) at 10uM” value is on record?
**A.** 0.401%

**Q.** Which “hERG current change (%, negative = inhibition) at 10uM” value does the source give for `CCOC(=O)c1c(C)n(C)c2c1cc(OC(C)=O)c1ccccc12` here?
**A.** 19.7%

**Q.** Which “hERG current change (%, negative = inhibition) at 10uM” value does the source give for `CCOC(=O)C1CCN(C(=O)c2ccc(OCC(=O)Nc3cccc(C(F)(F)F)c3)c(OC)c2)CC1` here?
**A.** -61.9%

**Q.** `CC1(c2ccc(OC(F)F)cc2)NC(=O)N(CC(=O)N2c3ccccc3NC(=O)C2(C)C)C1=O` (stereo not drawn) was tested. Which “hERG current change (%, negative = inhibition) at 10uM” value did it give?
**A.** -6.78%

**Q.** `COCCCn1cc(C(=O)c2ccccc2OCC(=O)Nc2cccc(F)c2)cc(C#N)c1=O` was tested. Which “hERG current change (%, negative = inhibition) at 10uM” value did it give?
**A.** -35.9%

**Q.** How did the “hERG current change (%, negative = inhibition) at 10uM” value turn out when `COCCNC(=O)c1noc2c1CCc1cc(OC)ccc1-2` was run?
**A.** -6.83%

**Q.** How did the “hERG current change (%, negative = inhibition) at 10uM” value turn out when `COc1ccc(C(=O)CN2CCN(S(=O)(=O)c3cccc([N+](=O)[O-])c3)CC2)cc1` was run?
**A.** -112%

**Q.** Which “hERG current change (%, negative = inhibition) at 10uM” value does the source give for `Cc1ccc2[nH]c3c(=O)n(CC(=O)NCCCN4CCN(c5ccc(F)cc5)CC4)ncc3c2c1` here?
**A.** 14.8%

**Q.** `CC(=O)N1CN(C2CC(C)(C)NC(C)(C)C2)Cc2c1sc1c2CCCC1` was tested. Which “hERG current change (%, negative = inhibition) at 10uM” value did it give?
**A.** 6.77%
